FLuc counter: inhibits or activates purified firefly luciferase, miR-21 counter-screen; P08659; purified FLuc, Km substrates, luminescence inhibition; Potency, µM (top dose mostly 57.5 µM), without a hit: at the top dose activity change, negative = inhibition, usual class: inhibitors; hit rate 6.9% among 360,000; AID 588342;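 further: plate controls were vehicle for no effect and reference inhibitor for full effect; nearly all actives have a fitted effect of over 55% in size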
Target sequence (P08659 whole entry, looked up): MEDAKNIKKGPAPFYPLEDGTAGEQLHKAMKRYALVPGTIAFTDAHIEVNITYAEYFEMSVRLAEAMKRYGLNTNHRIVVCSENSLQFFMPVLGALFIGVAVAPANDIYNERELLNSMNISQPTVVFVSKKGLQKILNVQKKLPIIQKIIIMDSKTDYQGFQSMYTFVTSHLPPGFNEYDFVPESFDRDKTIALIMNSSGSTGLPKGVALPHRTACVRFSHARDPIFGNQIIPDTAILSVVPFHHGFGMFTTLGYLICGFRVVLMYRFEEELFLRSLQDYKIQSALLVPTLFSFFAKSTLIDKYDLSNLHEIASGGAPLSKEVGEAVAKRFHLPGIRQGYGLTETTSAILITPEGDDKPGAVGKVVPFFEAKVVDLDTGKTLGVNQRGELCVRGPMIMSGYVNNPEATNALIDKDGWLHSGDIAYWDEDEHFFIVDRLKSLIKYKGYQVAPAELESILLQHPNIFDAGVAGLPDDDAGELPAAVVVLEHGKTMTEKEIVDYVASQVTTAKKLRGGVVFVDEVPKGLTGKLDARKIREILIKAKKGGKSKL
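Purified P. pyralis luciferase, 10 nM final, with Km-level 10 uM D-luciferin and 10 uM ATP in 50 mM Tris acetate pH 7.5, 10 mM Mg acetate, 0.01% Tween-20, 0.05% BSA; 6-point qHTS titration about 60 µM downward; luminescence read.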
NPC1 prom act: activates the NPC1 promoter; AID 485313; Potency, µM (titrated, usually from 9.22 µM), for the others: top-dose activation, actives largely listed as activators; Huh7 NPC1 promoter luciferase reporter, 24 h; hit rate 2.4% among 320,000; further: % of control where 0% means no effect; nearly all actives have a fitted effect of over 60% in size
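Quantitative HTS used a cell-based reporter: Huh7 cells stably bearing the NPC1 promoter upstream of luciferase were treated with compounds for 24 h, and promoter activation was read as luminescence.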
SMN2 splice enh: SMN2 splice variant enhancement. HEK293 SMN2-luciferase splicing reporter, luminescence, 30-36 h. Potency, µM (top dose mostly 46.1 µM), for inactives: at the top dose activity change, positive = activation, actives largely listed as activators. hit rate 2.8% among 210,000. AID 1458; further: % of control where 0% means no effect; nearly all actives have a fitted effect of over 55% in size
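HEK293 cells carry an SMN2 minigene-luciferase reporter in which exon 7 inclusion puts luciferase in frame. Cells were seeded at 2000 cells/well, attached for 10-12 hours, then exposed to compounds for 30-36 hours at 37C before ONE-Glo luminescence.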
ELG1 genotox: genotoxicity induction in ELG1-luciferase HEK293T cells | HEK293T ELG1-luciferase reporter, luminescence, 16 h | AID 504466 | hit rate 1.3% among 330,000 | Potency, µM (top dose mostly 46 µM), for inactives: at the top dose activity change, positive = activation, most hits filed as activators; further: % of control where 0% means no effect; nearly all actives have a fitted effect of over 60% in size
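Step 1: seed 2,000 HEK293T ELG1-luciferase cells per well. Step 2: add compound or DMSO, incubate 16 hr at 37 °C. Step 3: ONE-Glo, 30 min at room temperature, read luminescence.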
Rab9 prom act: activators of Rab9 promoter | Potency, µM (top dose mostly 9.22 µM), without a hit: top-dose activation, negative = inhibition, actives largely listed as activators | Huh7 Rab9 promoter-luciferase reporter, luminescence, 24 h | hit rate 2.8% among 320,000; further: % of control where 0% means no effect; nearly all actives have a fitted effect of over 60% in size
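Huh7 cells stably carrying Rab9 promoter–luciferase reporter, plated 1500 cells/well, compound added after 2 h and incubated 24 h at 37 °C; luciferase luminescence then read after 10 min with detection reagent.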
ELG1 repair inh: blocks ELG1-dependent DNA repair in HEK293T cells; HEK293T ELG1-luciferase reporter, luminescence, 16 h; DNA damage induced by 5-fluorouridine; AID 504467; Potency, µM (top dose mostly 46.1 µM), inactives show at the top dose activity change, negative = inhibition, hits mostly inhibitors; hit rate 2.3% among 330,000; further: on the % scale 0 is the no-effect control and ±100 the full control effect; nearly all actives have a fitted effect of over 55% in size
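Quantitative HTS, concentration-response format. 2,000 cells/well co-treated with 5-fluorouridine and compound, 16 hr in 5% CO2 at 37 °C; ONE-Glo luminescence read after 30 min.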
Starred values were filed as active, the others as inactive; ? = inconclusive; · = not tested or not shown; [ ] = another dose, or the depositor's remark. The list is not random: actives were taken first. Their share in the collection is about 9.2%. The call rests on the fitted dose curve; in most records, active means well fitted curve in the direction sought with a large enough effect; inconclusive means small, poorly fitted or top-dose-only effect, or another doubt; inactive means no such curve, though single readings can be large; an effect the other way counts as inactive or inconclusive. Potency means the concentration at half of the fitted maximal effect.

SMILES	FLuc counter	NPC1 prom act	SMN2 splice enh	ELG1 genotox	Rab9 prom act	ELG1 repair inh
Cc1cc(/C=C(\C#N)C(=O)Nc2ccccc2)c(C)n1-c1ccc2c(c1)OCO2	11µM*	6%	-14%	-4%	1%	?
CCOC(=O)C1CCN(c2cc3c(cc2NC(=O)c2ccc(Cl)cc2)n(C)c(=O)n3C)CC1	2%	·	-3%	·	·	·
O=C1c2cccc(OCC(=O)N3CCCc4ccccc43)c2CCN1Cc1ccc(Br)cc1	-2%	-4%	-61%	-14%	-6%	18µM*
CC(C)c1ccc(NC(=O)C2CCN(C(=O)c3ccc(F)cc3)CC2)cc1	-3%	·	-9%	·	·	·
C=CCn1c(C)csc1=Nc1ccccc1C	?	-1%	19%	3%	10%	16%
COc1ccc(C(=O)O)cc1S(=O)(=O)Nc1ccc(N2CCCCC2)cc1	·	·	·	10%	·	?
CCn1c(=O)cc(OCC(=O)N2CCN(c3ccc(C)cc3)C(C)C2)c2ccccc21 (stereo not drawn)	-11%	·	15%	·	·	·
N#C/C(=C/c1ccc(O)c([N+](=O)[O-])c1)C(=O)Nc1ccccc1	13µM*	-31%	·	-5%	-7%	2%
Cc1cnn(C(=O)c2cc(-c3ccccc3)nc3ccccc23)c1	17µM*	2%	7%	-3%	8%	-1%
CC(=O)N1c2ccc(S(=O)(=O)N(C)CC(=O)Nc3ccccc3C)cc2CC1C (stereo not drawn)	0%	1%	·	-7%	-2%	16µM*
COc1cc(OC)c(NC(=O)CSC2=Nc3ccccc3N=C(c3ccc(F)cc3)C2)cc1Cl	0%	·	·	·	·	·
Cc1ccc(-c2noc(CNC(=O)c3ccc(C(C)(C)C)cc3)n2)cc1	-19%	·	3%	·	·	·
O=C(CSc1ncn[nH]1)c1ccc2c(c1)OCO2	?	5%	-4%	?	0%	?
CCn1c(SCC(=O)N2c3ccccc3Sc3ccccc32)nnc1-c1ccco1	1%	-8%	-1%	-5%	-1%	?
Cc1ccc(N2CCN(C(=O)c3cn(C)c4ccc(S(=O)(=O)N5CCC(C)CC5)cc4c3=O)CC2C)cc1 (stereo not drawn)	-3%	·	-1%	·	·	·
COc1cc(NC(=O)CSc2ncnc3sc4c(c23)CCCC4)c(C(=O)O)cc1OC	-2%	-5%	·	4%	-7%	3%
COc1cc2c(cc1OC)C1C(=O)c3ccc4c(c3OC1CO2)C=CC(C)(C)O4 (stereo not drawn)	·	·	-73%	·	·	·
COc1ccc(NC(=O)N/C=C/c2ccc(Cl)cc2)cc1	-3%	-1%	4%	1%	0%	-14%
CCOc1ncccc1C(=O)Nc1cccc(S(=O)(=O)N2CCCCC2)c1	6%	0%	·	0%	-7%	11µM*
C/C(=C\C(=O)c1ccc(F)cc1)Nc1ccc(N2CCOCC2)cc1	1%	1%	-25%	15%	-10%	-1%
CCOc1ccc2nc(N3CCCC(C(=O)Nc4cc(Cl)c(OC)cc4OC)C3)sc2c1 (stereo not drawn)	2.7µM*	·	?	·	·	·
c1ccc2oc(SCc3cn4ccsc4n3)nc2c1	9.5µM*	2.8µM*	?	?	3.5µM*	?
COc1ccc(NC(=O)c2ccco2)cc1NC(=O)c1cccs1	-13%	-1%	4.5µM*	1%	-6%	-4%
Nc1nnc(SCC(=O)c2ccccc2)s1	-15%	10%	19%	11%	18%	?
Cc1ccc(C=C2C(=O)c3ccccc3C2=O)o1	0.48µM*	2%	-8%[1.84 µM]	8%	1%	?
SMILES	FLuc counter	NPC1 prom act	SMN2 splice enh	ELG1 genotox	Rab9 prom act	ELG1 repair inh
Cc1ccc(-c2noc(CN3CCC(C(N)=O)CC3)n2)cc1	?	?	19%	12%	?	?
Cc1cccc(N(CC(=O)NC2CCCC2)C(=O)c2cc3cc4cccc(C)c4nc3s2)c1C	-1%	1%	-19%	-4%	-5%	18µM*
COc1ccccc1/C=C/C(=O)c1ccc(NC(C)=O)cc1	15µM*	8%	·	-1%	0%	?
COc1ccccc1OC(C)C(=O)Nc1cccc(-c2nc3ccccc3s2)c1 (stereo not drawn)	11µM*	·	·	·	·	·
COc1ccc(C2C3=C(CCCC3=O)Nc3nc(-c4cc(OC)c(OC)c(OC)c4)nn32)cc1OC (stereo not drawn)	3%	-2%	8.9µM*	21µM*	-14%	-17%
O=c1c2ccccc2cnn1-c1nc2ccccc2[nH]1	0.17µM*	0.1µM*	·	-8%	?	?
CCOC(=O)c1oc2c(c1C)/C(=N/O)CCC2	?	?	22µM*	?	26%	?
CC1CN(c2ncnc3c2cnn3-c2ccc(Cl)cc2)CC(C)O1 (stereo not drawn)	3µM*	1.1µM*	?	2.1µM*	1µM*	?
Cc1ccsc1C(=O)NCCc1c[nH]c2ccccc12	19µM*	?	·	?	?	?
Cc1ccc([C@@H]2CC=C(C(=O)O)[C@H](c3ccccc3F)N2S(=O)(=O)c2ccccc2C)cc1	·	·	·	2%	·	-1%
CCOc1cccc(-c2cc(C(=O)Nc3ccon3)c3ccccc3n2)c1	?	-5%	·	-6%	3%	13µM*
COc1ccccc1N1CCN(C(=O)c2sc3nc(-c4ccc(F)cc4)cn3c2C)CC1	2%	-5%	-78%	-46%	-19%	18µM*
CC1=C(C(=O)Nc2ccccc2)C(CC(C)C)n2nc(SCc3ccccc3C)nc2N1 (stereo not drawn)	4%	·	0%	·	·	·
Cc1ccc(OCc2nc(-c3ccc(C(=O)N4CCN(c5cccc(C(F)(F)F)c5)CC4)cc3)oc2C)cc1	-3%	·	-6%	·	·	·
O=C(CNC(=O)c1ccc(Cl)cc1Cl)OCC(=O)c1ccc2c(c1)OCCO2	17µM*	2%	-12%	-2%	10%	?
CCc1cc(C(=O)Nc2nc(-c3ccccn3)cs2)sc1C	12µM*	24%	·	5%	24%	15%
O=C(O)c1cc(-c2ccc(-c3ccc(F)cc3)o2)nc2ccccc12	0.13µM*	2.5µM*	·	?	0.89µM*	?
CCCCCC(=O)N1CCN(S(=O)(=O)c2ccc3c(c2)OCCO3)CC1	-1%	0%	·	1%	1%	-1%
CCOC(=O)c1c(-c2ccccc2)nc2ccc(C)cn12	9.5µM*	3.5µM*	5%	?	2.2µM*	?
C=CC[C@@H](Cc1ccc(F)cc1)C(=O)OC[C@H]1CCCN1C(=O)[C@@H](CC=C)CC(=O)N[C@@H](CO)Cc1ccccc1	·	·	·	-7%	·	-24%
CCOc1ccc(OCCn2nnc3ccccc3c2=O)cc1	13µM*	3.5µM*	16µM*	18µM*	2.8µM*	?
COc1ccc(-c2noc(N3CCC(C(=O)Nc4cc(OC)ccc4OC)CC3)n2)cc1	-16%	0%	·	-6%	7%	?
Cc1ccc(NC(=O)C(=O)NN=C2CCCC2)cc1C	13µM*	19%	·	7%	?	-5%
